# VDR inh: vitamin D3 receptor (human) inhibition; P11473; VDR-SRC2-3 peptide fluorescence polarization, 2 h; Potency, µM, for the others: max response, negative = inhibition, actives largely listed as inhibitors; 400,000 tested, 0.93% active; AID 504847
# Target sequence (P11473 whole entry, looked up): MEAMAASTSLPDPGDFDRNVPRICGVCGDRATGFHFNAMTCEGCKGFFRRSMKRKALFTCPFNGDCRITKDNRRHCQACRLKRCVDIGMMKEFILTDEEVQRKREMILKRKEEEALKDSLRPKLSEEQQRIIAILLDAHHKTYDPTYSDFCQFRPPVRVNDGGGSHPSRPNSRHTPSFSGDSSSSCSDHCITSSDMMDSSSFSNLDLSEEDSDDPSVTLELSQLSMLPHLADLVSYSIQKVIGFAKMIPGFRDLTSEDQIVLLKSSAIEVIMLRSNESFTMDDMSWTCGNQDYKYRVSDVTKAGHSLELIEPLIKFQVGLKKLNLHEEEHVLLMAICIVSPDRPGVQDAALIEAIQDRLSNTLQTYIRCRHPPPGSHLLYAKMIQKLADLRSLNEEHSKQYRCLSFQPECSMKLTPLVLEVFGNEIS
#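 Signal is fluorescence polarization, reporting how far test compounds block the interaction of VDR with the SRC2-3 coregulator peptide after a 2 h room-temperature incubation.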
# PLK1 PBD block: blocks phosphopeptide binding to human PLK1 polo-box domain | 360,000 tested, 2.8% active | Plk1 PBD binding of FITC phosphopeptide, fluorescence polarization | Potency, µM, for the others: max response, negative = inhibition, actives largely listed as inhibitors | P53350; further: series mostly up to about 57 µM; nearly all actives have a fitted effect of over 65% in size
# DT40 TDP1 no CPT: qHTS for Inhibitors of human tyrosyl-DNA phosphodiesterase 1 (TDP1): qHTS in cells in absence of CPT | DT40 Tdp1-/- hTDP1 cells, no CPT, ATP luminescence, 48 h | AID 686978, 2013 | 420,000 tested, 15% active | Potency, µM (doses to about 46.2 µM), without a hit: at the highest dose activity change, negative = growth inhibition, usual class: inhibitors; further: nearly all actives have a fitted effect of over 55% in size
#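 Luminescent ATP content (CellTiter-Glo) served as the growth readout. Knockout chicken DT40 cells expressing human TDP1 were exposed to compounds without camptothecin for a minimum 48 hr at 37 °C.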
# TDP1 cell CPT: growth inhibition of DT40 Tdp1-/-;hTDP1 cells with camptothecin (screen for TDP1 inhibitors); chicken DT40 Tdp1-/-;hTDP1 cells + 20 nM CPT, ATP luminescence, 48 h; Potency, µM (top dose mostly 46.2 µM), without a hit: at the highest dose activity change, negative = growth inhibition, most hits filed as inhibitors; 420,000 tested, 12% active; AID 686979; further: nearly all actives have a fitted effect of over 55% in size
#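 Chicken DT40 Tdp1-/- cells stably complemented with human TDP1 were seeded at 400 cells/well in medium containing 20 nM camptothecin, exposed to pin-transferred compounds, and grown at 37 °C for at least 48 hr. Viability was read as ATP luminescence.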
# TDP1 inh: TDP1 (human) enzyme inhibition. 350,000 tested, 0.28% active. Potency, µM (series often up to 130 µM), without a hit: top-dose activity change, negative = inhibition, actives largely listed as inhibitors. AID 485290. Q9NUW8. recombinant TDP1, AlphaScreen DNA substrate cleavage; further: nearly all actives have a fitted effect of over 40% in size
#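 Tdp1 1 nM final; 15 min RT w/ cpd; substrate 15 nM, 5 min; beads 10 ug/ml, 10 min; AlphaScreen read. Neg ctrl: no enzyme.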
# KAT2A inh: GCN5L2 (KAT2A) acetyltransferase inhibition | Potency, µM (highest dose often 58.9 µM), for the others: top-dose activity change, negative = inhibition, actives largely listed as inhibitors | GCN5L2 HAT assay, ThioGlo1 CoA-SH fluorescence | Q92830 | 390,000 tested, 0.21% active | AID 504327
#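 Preincubate 20nM GCN5L2 with compound 15 min, RT → add 50uM ThioGlo1 + 75uM H3(1-25) + 70uM acetyl-CoA → read fluorescence 0 and 20 min. Primary qHTS; fluorescent artifacts likely.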
# * = called active by the depositor; ? = inconclusive; · = no result given; [ ] = dose if it differs, or a comment. In the library only some 18% were active in any assay of this set; here they are far more common. The call rests on the fitted dose curve; in most records, active means well fitted curve in the direction sought with a large enough effect; inconclusive means small, poorly fitted or top-dose-only effect, or another doubt; inactive means no such curve, though single readings can be large; an effect the other way counts as inactive or inconclusive. On the % scale 0 is the no-effect control and ±100 the full control effect; potency means the concentration at half of the fitted maximal effect.
SMILES,VDR inh,PLK1 PBD block,DT40 TDP1 no CPT,TDP1 cell CPT,TDP1 inh,KAT2A inh
CCCN(Cc1nc2cc(Cl)ccc2c(=O)[nH]1)C(=O)c1ccc(S(=O)(=O)N2CCCC2)cc1,-10%,0%,21µM*,?,1%[56.1 µM],-5%
O=C(COC(=O)C1CCC(=O)N1)Nc1ccc(Oc2ccccc2)cc1 (stereo not drawn),1%,-5%,-14%,13%,0%,-1%
Cc1ccc(-c2cn3c(n2)sc2cc(C(=O)NC4CCCCCC4)ccc23)c(C)c1,14%,·,-27%,?,0%,-22%
Cc1ccc(-c2nn(C)c(=O)c3ccccc23)cc1S(=O)(=O)N1CCOCC1,20%,0%,?,11µM*,-8%,1%
COc1ccc(-n2cnc(=S)[nH]c2=S)cc1,28µM*,?,0.33µM*,0.58µM*,·,·
COc1ccc(C(CNC(=O)COc2ccc(F)cc2Cl)N2CCCCC2)cc1 (stereo not drawn),3%,1%,21µM*,23µM*,0%,-13%
CSC1=C(C#N)C(c2ccc(Cl)cc2)C2=C(CC(C)(C)CC2=O)N1 (stereo not drawn),-16%,-9%,0.92µM*,0.92µM*,4%,0%
CCc1nc2c(OCC(=O)c3ccc(F)cc3)cccn2c1N(C)C(=O)COc1ccccc1,·,-8%,21µM*,?,·,·
CCOC(=O)c1c(C)[nH]c(C(=O)CN(C)CC(=O)Nc2ccccc2Cl)c1C,16%,-4%,21µM*,?,0%[56.1 µM],7%
O=c1c(-c2cc(F)cc(F)c2)nc2cnc(N3CCNCC3)nc2n1CCc1ccccc1,-3%,·,?,?,·,-19%
O=C(Nc1ccc(Br)cc1)c1cc(S(=O)(=O)N2CCc3ccccc32)ccc1F,2%,·,15µM*,15µM*,3%,-3%
CC(C)CCCCCCNC(=S)Nc1ccc(S(=O)(=O)N2CCOCC2)cc1,-20%,?,13µM*,16µM*,6%,-11%
CC1CCN(C(=O)c2cc(-c3ccc(Cl)cc3)on2)CC1,-21%,·,-21%,?,7%,-1%
Cc1ccc(S(=O)(=O)N(CCc2ccccc2)CC(=O)Nc2cc(C)ccc2C)cc1,6%,·,16µM*,?,2%,-6%
CC(=O)N1N=C(c2ccc(Br)cc2)OC12CCCC2,3%,3%,-20%,-9%,-1%,-3%
Cc1ccc(/C=N\NC(=O)/C(=C\Nc2nccc(C)n2)NC(=O)c2ccccc2)cc1,24%,-3%,-26%,-30%,2%,-2%
COC(=O)C1=C(C(=O)OC)[C@@H]2N(Cc3ccccc3)c3ccccc3[C@@]23C[C@@H](C(=O)OC)N(S(=O)(=O)c2ccc(OC)cc2)C3=N1,·,·,·,·,11%[21 µM],·
COc1cc2[nH]c(=S)n(Cc3ccco3)c(=O)c2cc1OC,-13%,-7%,-21%,-9%,4%,-4%
CCN(CC)S(=O)(=O)c1ccc(N2CCOCC2)c(NC(=O)CC(C)(C)C)c1,-19%,-22%,13%,-8%,0%,-5%
CC1(c2nnnn2C2CCCC2)CCC(=O)N1c1ccc2c(c1)OCCO2 (stereo not drawn),·,-12%,-13%,1%,·,·
Cc1sc2nc(SCc3ccc(C(=O)O)cc3)n(Cc3ccco3)c(=O)c2c1C,89µM*,27µM*,?,-9%,·,-2%

# Source: PubChem
